Assay results reported in PubChem BioAssay.
Results filed as inconclusive are left out. Calls of active or inactive are those of the source.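 The calls were made as follows, unless noted: active = Her2 level under about 52% in both replicate screens, with viability over 70% of control (limit read from the data); inconclusive = Her2 under the limit in one screen only, or viability under 70%; inactive = Her2 level above the set limit.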

What was measured:
[1] = reducers of endogenous Her2 protein level, primary screen, SKBR3 breast tumor cells, AlphaScreen, ATP viability (AID 461); conditions: 18-24 h, measured here: SKBR3 viability, ATP luminescence, at 10 µM;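 as to Her2 level: lower value means less Her2 protein in the cells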;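 as to viability: percent of carrier control wells set as 100% viability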
[2] = molecular target: Receptor tyrosine-protein kinase erbB-2 (Homo sapiens) (UniProt P04626); test: as above; conditions: 18-24 h, at 10 µM, stronger effect = lower value
[3] = SK-BR-3 cell growth inhibitors, pilot screen, 24 h, human (AID 572;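 active = viability at or below 10% of carrier control in both of two separate runs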;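 also: compound exposure lasted between 18 and 24 h rather than exactly 24 h; 100% = carrier-treated control wells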); conditions: SK-BR-3 viability, CellTiter-Glo luminescence, at 10 µM, stronger effect = lower value
[4] = HUVEC growth inhibition – cell-based, human, primary screen (AID 575;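 active = viability at or below 30% in both replicate assays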;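 also: 100% = median of untreated cell wells with 0.1% DMSO on each plate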); conditions: HUVEC proliferation, CellTiter-Glo luminescence, 72 h; at 10 µM; stronger effect = lower value
[5] = growth inhibitors of H69AR lung tumor, primary screen, human, duplicate replicates (AID 580;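 active = viability at or under a set limit in both replicates, limit being median viability minus 3 SD, cut at about 48% in these data, passing the limit was not always enough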;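 also: 100% = mean luminescence of untreated wells and 0% = no signal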); conditions: H69AR lung tumor cells viability, ATP luminescence, 72 h; at 10 µM; stronger effect = lower value
[6] = reversal of MRP1-mediated doxorubicin resistance, pilot screen, H69AR cells, doxorubicin co-treatment (AID 601;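 active = viability loss from added drug above about 55%, and viability with drug at most 40%, in both replicates, limit read from the data, passing the limit was not always enough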); conditions: CellTiter-Glo, 72 h, at 10 µM; for differential viability (reversal): stronger effect = higher value
[7] = 384-well plate pilot, post-Golgi transport modulator project, inhibition of yeast transport mutant growth (AID 636; in the data active = inhibition above about 31%); conditions: absorbance 615 nm, about 18 h, stronger effect = higher value
[8] = growth suppression of yeast trafficking mutant, preliminary HTS, modulators of trafficking downstream of Golgi apparatus project, 1536-format plate, OD 615 nm (AID 637; in the data active = inhibition above about 30%); conditions: yeast transport mutant growth, absorbance 615 nm, 18 h; stronger effect = higher value
[9] = OD615 S. cerevisiae growth inhibition, permissive medium, pilot counter-assay, permissive growth control for S. cerevisiae lifespan shortening project (AID 705;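 active = growth inhibition above 25% in both replicates, a cutoff set 3 SD above the mean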); conditions: OD615, 24 h, at 10 µM, stronger effect = higher value
[10] = Restrictive medium S. cerevisiae growth inhibition, OD615, pilot screen of yeast lifespan reduction project, restrictive growth control (AID 706;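 active = growth inhibition above a set limit, 3 SD over mean compound inhibition, in both replicates, cut at about 43% in these data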;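 also: modified DeaD lifespan yeast strain shifted to restrictive glucose medium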); conditions: OD615, 48 h, at 10 µM, stronger effect = higher value
[11] = viability gain of MRP-1-high H69AR cells under doxorubicin, pilot screen, MRP-1 activator project, CellTiter-Glo, duplicate (AID 807;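 active = viability increase at or above a cutoff of the median across tested compounds plus 3 SD, cut at about 8.5% in these data, passing the limit was not always enough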;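 also: compound pretreatment 18-22 h then 72 h combined with doxorubicin; 0% = doxorubicin alone and 100% = vehicle without doxorubicin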); conditions: H69AR viability with doxorubicin, CellTiter-Glo luminescence; at 10 µM; stronger effect = higher value
[12] = growth suppression of beta-catenin knockout HCT116, pilot screen, human colon tumor cells (AID 823;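 active = cell viability at or below a set limit in both duplicate runs, the limit being the all-compound median minus 4 SD, cut at about 23% in these data, passing the limit was not always enough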;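 also: 0% = wells killed by 20 µM Hyamine and 100% = untreated DMSO cell wells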); conditions: CellTiter-Glo, 60 h, at 10 µM, stronger effect = lower value
[13] = growth suppression of PTEN-deleted HCT116, pilot screen, cell-based, HCT116 clonal line, CellTiter-Glo (AID 824;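 active = viability at or below 27.92% in each of two runs, the all-compound median minus 4 SD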;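 also: 0% = 20 µM Hyamine control and 100% = vehicle cell control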); conditions: 60 h, at 10 µM, stronger effect = lower value
[14] = inhibitors of the yeast RAM network, pilot screen, dse1pr::URA3 reporter, 5-FOA selection (AID 869;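 active = inhibition over a set limit, the all-compound mean plus 3 SD, in both replicate runs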;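 also: 0% = DMSO wells with no growth and 100% = 10 µM 1-NA-PP1 with full growth; RAM network block rescues cells from 5-FOA so hits raise OD615 growth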); conditions: S. cerevisiae dse1pr::URA3 5-FOA growth, OD615, 2 d; at 10 µM; stronger effect = higher value; strain carries analog-sensitive mutant Cbk1 kinase
[15] = RAM signaling pathway blockade in yeast – S. cerevisiae, Pdr1DBD-CYC8 efflux-inhibited sensitized strain, primary screen (AID 1298;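 active = RAM network inhibition above 8.4% in each of two replicates, 3 SD over the compound average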;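 also: 0% = DMSO untreated cells without growth and 100% = 10 µM 1-NA-PP1 full growth; higher means more yeast growth rescued from 5-FOA killing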); conditions: S. cerevisiae cbk1-as DSE1-URA3 strain, 5-FOA growth OD615, 2 d; at 50 µM; stronger effect = higher value
[16] = H69AR cells + 2 uM doxorubicin, measured here: viability with 2 uM doxorubicin, stronger effect = lower value
[17] = H69AR cells, compound alone cytotoxicity

Chain of Receptor tyrosine-protein kinase erbB-2 (Homo sapiens) (P04626 whole entry, looked up): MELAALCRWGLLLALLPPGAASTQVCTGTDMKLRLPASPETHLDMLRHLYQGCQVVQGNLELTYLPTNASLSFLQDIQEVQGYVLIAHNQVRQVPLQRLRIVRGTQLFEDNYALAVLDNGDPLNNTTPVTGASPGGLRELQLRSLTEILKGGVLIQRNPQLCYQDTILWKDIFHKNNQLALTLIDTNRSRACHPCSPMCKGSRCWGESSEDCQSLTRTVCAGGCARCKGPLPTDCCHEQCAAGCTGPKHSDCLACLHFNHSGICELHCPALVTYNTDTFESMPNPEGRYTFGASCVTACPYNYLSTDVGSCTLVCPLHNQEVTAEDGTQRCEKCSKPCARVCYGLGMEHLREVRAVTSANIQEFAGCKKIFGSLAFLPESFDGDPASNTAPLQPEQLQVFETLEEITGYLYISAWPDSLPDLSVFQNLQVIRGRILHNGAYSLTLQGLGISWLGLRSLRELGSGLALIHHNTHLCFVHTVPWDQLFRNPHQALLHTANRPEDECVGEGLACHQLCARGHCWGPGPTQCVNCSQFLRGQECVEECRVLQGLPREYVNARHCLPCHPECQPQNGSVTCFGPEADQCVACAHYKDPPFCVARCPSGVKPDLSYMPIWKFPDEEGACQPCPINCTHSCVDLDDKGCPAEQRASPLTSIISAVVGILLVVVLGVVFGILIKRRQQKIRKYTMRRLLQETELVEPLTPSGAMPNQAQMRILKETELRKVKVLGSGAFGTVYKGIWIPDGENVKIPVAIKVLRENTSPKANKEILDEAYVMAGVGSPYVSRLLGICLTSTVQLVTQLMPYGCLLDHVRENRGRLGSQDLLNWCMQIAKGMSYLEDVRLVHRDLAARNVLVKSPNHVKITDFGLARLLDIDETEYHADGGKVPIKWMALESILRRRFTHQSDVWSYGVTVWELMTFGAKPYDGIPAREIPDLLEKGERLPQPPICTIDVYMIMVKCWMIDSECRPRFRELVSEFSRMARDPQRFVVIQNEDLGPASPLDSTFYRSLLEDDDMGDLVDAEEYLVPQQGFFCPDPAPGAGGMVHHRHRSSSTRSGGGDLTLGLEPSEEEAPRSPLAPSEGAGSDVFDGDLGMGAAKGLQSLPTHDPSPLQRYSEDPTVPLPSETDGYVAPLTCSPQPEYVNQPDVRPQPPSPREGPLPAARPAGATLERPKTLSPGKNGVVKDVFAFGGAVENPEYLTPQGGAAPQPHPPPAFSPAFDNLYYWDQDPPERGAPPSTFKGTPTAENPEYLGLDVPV

| Compound | viability [1] | Her2 level [2] | viability [3] | viability [4] | viability [5] | differential viability (reversal) ([6]; H69AR cells + 2 uM doxorubicin) | viability [6, 16] | viability [6, 17] | inhibition [7] | inhibition [8] | growth inhibition [9] | growth inhibition [10] | viability increase [11] | viability [12] | viability [13] | inhibition [14] | RAM network inhibition [15] |
| --- | --- | --- | --- | --- | --- | --- | --- | --- | --- | --- | --- | --- | --- | --- | --- | --- | --- |
| Cc1ccc(-n2nc(C)c3cc(C(=O)O)sc32)cc1 | 97% | 95.5% (inactive) | 97% (inactive) | 70.7% (inactive) | 87.2% (inactive) | 0.315% (inactive) | 86.8% | 87.2% | -2.31% (inactive) | -2% (inactive) | 16% (inactive) | 21.7% (inactive) | -2.19% (inactive) | 93.1% (inactive) | 94.9% (inactive) | 2.74% (inactive) | -1.34% (inactive) |
| O=C(Nc1ccc(N2C(=O)C3C4C=CC(C4)C3C2=O)cc1)Nc1nncs1 (stereo not drawn) | 92% | 108% (inactive) | 92% (inactive) | 96.2% (inactive) | 87.8% (inactive) | 2.15% (inactive) | 85.6% | 87.8% | -3.47% (inactive) | 0.83% (inactive) | -7.11% (inactive) | 6.49% (inactive) | -1.28% (inactive) | 97.6% (inactive) | 95.3% (inactive) | 0.53% (inactive) | 3.5% (inactive) |
| CC1=C(C(=O)OCc2ccccc2)C(c2ccco2)n2ncnc2N1 (stereo not drawn) | 98.5% | 95% (inactive) | 98.5% (inactive) | 87.1% (inactive) | 112% (inactive) | 23% (inactive) | 88.7% | 112% | -2.95% (inactive) | 2.67% (inactive) | 3.25% (inactive) | -3.8% (inactive) | -2.11% (inactive) | 92.8% (inactive) | 89% (inactive) | 0.83% (inactive) | 1.02% (inactive) |
| O=C(Nc1cccc2ccccc12)c1ccc(Br)o1 | 120% | 88.5% (inactive) | 120% (inactive) | 87.1% (inactive) | 84% (inactive) | -1.12% (inactive) | 85.1% | 84% | -3.25% (inactive) | -0.17% (inactive) | -10% (inactive) | 1.96% (inactive) | -1.67% (inactive) | 94.3% (inactive) | 90.8% (inactive) | 0.995% (inactive) | 3.58% (inactive) |
| Cc1nc2ccc(S(=O)(=O)NC(C(=O)N3CCCC3)C(C)C)cc2s1 (stereo not drawn) | 88.5% | 106% (inactive) | 88.5% (inactive) | 111% (inactive) | 97.3% (inactive) | 17.8% (inactive) | 79.5% | 97.3% | -1.92% (inactive) | -0.5% (inactive) | 3.5% (inactive) | 11.5% (inactive) | -2.03% (inactive) | 92.2% (inactive) | 91.2% (inactive) | 2.62% (inactive) | 0.27% (inactive) |
| COc1ccccc1OCC(=O)N1CCN(c2ccccc2OC)CC1 | 93.5% | 124% (inactive) | 93.5% (inactive) | 111% (inactive) | 104% (inactive) | 13.2% (inactive) | 91.2% | 104% | 3.78% (inactive) | -2.7% (inactive) | -3.77% (inactive) | -2.73% (inactive) | -2.73% (inactive) | 96.9% (inactive) | 95% (inactive) | 0.87% (inactive) | -1.28% (inactive) |
| O=C(Nc1ccc(Cl)cn1)c1cccnc1 | 104% | 112% (inactive) | 104% (inactive) | 81.6% (inactive) | 70.1% (inactive) | -17.4% (inactive) | 87.6% | 70.1% | -0.52% (inactive) | -6.56% (inactive) | -8.23% (inactive) | -14.8% (inactive) | -4.65% (inactive) | 63% (inactive) | 62% (inactive) | 1.56% (inactive) | -0.47% (inactive) |
| COc1ccc(C2CC(c3ccc(OC)cc3)n3nc(N)nc3N2)cc1 (stereo not drawn) | 97.5% | 98% (inactive) | 97.5% (inactive) | 88% (inactive) | 82.2% (inactive) | -2.91% (inactive) | 85.1% | 82.2% | 0.77% (inactive) | 0.17% (inactive) | 7.76% (inactive) | 16.3% (inactive) | 0.09% (inactive) | 105% (inactive) | 98.1% (inactive) | 1.62% (inactive) | 3.07% (inactive) |
| CNC(=O)c1ccsc1NC(=O)c1ccccc1 | 88.5% | 74% (inactive) | 88.5% (inactive) | 83.8% (inactive) | 80.8% (inactive) | -3.68% (inactive) | 84.5% | 80.8% | -4.8% (inactive) | -3.5% (inactive) | 14.6% (inactive) | 14.5% (inactive) | -0.77% (inactive) | 102% (inactive) | 95.2% (inactive) | 1.97% (inactive) | -1.39% (inactive) |
| COc1ccc(NC(=O)CSc2nnc(Cc3cccn3C)n2-c2ccc(F)cc2)cc1OC | 86% | 92.5% (inactive) | 86% (inactive) | 104% (inactive) | 94.7% (inactive) | 0.655% (inactive) | 94% | 94.7% | 0.38% (inactive) | 3.17% (inactive) | 3.84% (inactive) | 1.52% (inactive) | -3.01% (inactive) | 94.5% (inactive) | 94.2% (inactive) | 1.43% (inactive) | 2.95% (inactive) |
| CCOc1ccc(Cn2nnc(C(=O)Nc3cc(C)cc(C)c3)c2N)cc1 | 89.5% | 90.5% (inactive) | 89.5% (inactive) | 80.4% (inactive) | 86.2% (inactive) | 7.9% (inactive) | 78.3% | 86.2% | 0% (inactive) | -3.28% (inactive) | -7.71% (inactive) | 1.04% (inactive) | -3.02% (inactive) | 73% (inactive) | 77.8% (inactive) | 3.23% (inactive) | 8.35% (inactive) |
| COc1ccc(-n2ncc3c(N4CCC(C)CC4)ncnc32)cc1 | 100% | 106% (inactive) | 100% (inactive) | 56.2% (inactive) | 76.6% (inactive) | 35.3% (inactive) | 41.2% | 76.6% | -4% (inactive) | 3% (inactive) | -1.23% (inactive) | -0.39% (inactive) | -2.39% (inactive) | 101% (inactive) | 93.6% (inactive) | 1.94% (inactive) | 1.63% (inactive) |
| Cc1nn(C(=O)c2ccc3c(c2)OCO3)c(N)c1-c1ccccc1 | 102% | 95% (inactive) | 102% (inactive) | 98.3% (inactive) | 94.2% (inactive) | 9.75% (inactive) | 84.5% | 94.2% | -1.47% (inactive) | 2.13% (inactive) | 3.15% (inactive) | 5.03% (inactive) | -2.76% (inactive) | 99.2% (inactive) | 98.2% (inactive) | 0.585% (inactive) | 1.02% (inactive) |
| Cc1nc2sc(C(c3cccs3)N3CCC(C(N)=O)CC3)c(O)n2n1 (stereo not drawn) | 92.5% | 128% (inactive) | 92.5% (inactive) | 100% (inactive) | 91.8% (inactive) | -4.42% (inactive) | 96.2% | 91.8% | -3.73% (inactive) | -1% (inactive) | -0.435% (inactive) | 3.77% (inactive) | -0.3% (inactive) | 101% (inactive) | 94.2% (inactive) | 0.69% (inactive) | 4.12% (inactive) |
| CCOC(=O)N1CCC(NC(=O)c2cc3c(=O)n(C)c4ccccc4c3n2C)CC1 | 88% | 94% (inactive) | 88% (inactive) | 71.3% (inactive) | 73.1% (inactive) | -4.2% (inactive) | 77.3% | 73.1% | -2.67% (inactive) | -1.17% (inactive) | -11.7% (inactive) | -13% (inactive) | -3.46% (inactive) | 80.2% (inactive) | 84.5% (inactive) | 2.96% (inactive) | 9.59% (inactive) |
| Nc1cccc2c1C(=O)N(c1ccccc1)C2=O | 95% | 97% (inactive) | 95% (inactive) | 91.4% (inactive) | 98.8% (inactive) | 14.7% (inactive) | 84.1% | 98.8% | -3.87% (inactive) | -1.48% (inactive) | -10.6% (inactive) | -8.73% (inactive) | -2.17% (inactive) | 106% (inactive) | 95.2% (inactive) | 1.5% (inactive) | 0.47% (inactive) |
| COc1ccc(OC)c(S(=O)(=O)N2CCN(c3c(C)cccc3C)CC2)c1 | 100% | 86% (inactive) | 100% (inactive) | 79.5% (inactive) | 86.9% (inactive) | 3.56% (inactive) | 83.4% | 86.9% | -8.53% (inactive) | 2.33% (inactive) | 0.405% (inactive) | 6.42% (inactive) | -2.38% (inactive) | 68% (inactive) | 82.5% (inactive) | 1.79% (inactive) | 6.46% (inactive) |
| Cc1ccc2cc(CCNC(=O)C(C)C)c(=O)[nH]c2c1C | 87.5% | 102% (inactive) | 87.5% (inactive) | 99.4% (inactive) | 99% (inactive) | 6.72% (inactive) | 92.3% | 99% | -4.8% (inactive) | -1% (inactive) | -15.2% (inactive) | -19.7% (inactive) | -0.61% (inactive) | 105% (inactive) | 99.1% (inactive) | 1.52% (inactive) | 6.36% (inactive) |
| CCOC(=O)/C(C#N)=C(/C)c1ccc(OC)cc1 | 96% | 104% (inactive) | 96% (inactive) | 110% (inactive) | 102% (inactive) | 5.39% (inactive) | 96.2% | 102% | -2.53% (inactive) | -7.74% (inactive) | -14.7% (inactive) | -5.52% (inactive) | 0.09% (inactive) | 99.5% (inactive) | 99% (inactive) | 1.11% (inactive) | 3.87% (inactive) |
